This is one part of a sample in which hits are shown more often than they occur.
TbREL1 primary = TbREL1 inhibition, primary screen. TbREL1 RNA ligation, FRET fluorescence. inhibition, % at 9.66 µM. 0.49% of 89,000 active. AID 1117264;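 active means inhibition above the mean inhibition across all screened compounds plus 3 SD, cut at about 11% in these data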;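 further: 0% = plate median of test wells and 100% = NSC42067 control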
TbREL1 conf = TbREL1 inhibition, confirmation; shares compounds with TbREL1 primary; TbREL1 RNA ligation, FRET fluorescence; inhibition, % at 9.66 µM; 37% of 390 active;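 active means mean inhibition across replicates above a set limit taken from the earlier primary screen, cut at about 11% in these data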;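 further: 0% = REL1 with substrate and DMSO and 100% = REL1 plus control inhibitor NSC42067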
The depositor's hits bear a star.

SMILES	TbREL1 primary	others
CCOC(=O)CC1c2ccccc2-n2nncc2CN1C (stereo unspecified)	5.4
CC1NC(=O)NC(=O)C1Br (stereo unspecified)	-0.9
CC(C)(C)OC(=O)NCCCCC(N)[P+](=O)O (stereo unspecified)	0.7
COc1cc(O)c2c(c1)/C=C/C[C@H](O)[C@H](O)[C@@H](O)/C=C/C[C@H](C)OC2=O	3.1
CCCCn1c(N)c(C(=O)OCCOC)c2nc3ccccc3nc21	3.8
N#CCCn1cc(C(=O)Nc2ccc([N+](=O)[O-])cc2)c(-c2ccccc2)n1	-2.1
CCCCn1c(NC(=O)c2ccco2)c(C(=O)OCC)c2nc3ccccc3nc21	34.1*	TbREL1 conf=45.0*
CC(=O)C1CCC2C3C(N4CC4)CC4=CC(=O)CCC4(C)C3CCC12C (stereo unspecified)	-5.5
COc1ccc(C2NCCc3[nH]cnc32)cc1 (stereo unspecified)	0.2
O=C(NC1CC1)c1cn(Cc2ccccc2)nc1-c1ccccc1	-0.6
Cc1ccccc1CN1Cc2cnnn2-c2ccccc2C1C#N (stereo unspecified)	11.3*	TbREL1 conf=4.4
Oc1ccccc1-[n+]1c(-c2ccccc2)cc(-c2ccccc2)c(O)c1-c1ccccc1	-2.3
Cc1ccccc1-c1ccc2c(c1)CNCc1cnnn1-2	-1.5
CCCCOCCCn1c(N)c(C(=O)OCCOC)c2nc3ccccc3nc21	0.2
N#CCCn1cc(C(=O)Nc2ccc(F)cc2)c(-c2ccc([N+](=O)[O-])cc2)n1	11.3*	TbREL1 conf=4.0
